The full list was thinned out, with hits kept by preference.
nsP2pro inh = inhibitors of chikungunya virus nsP2 protease; Q8JUX6; FRET peptide cleavage, nsP2pro, fluorescence 1 h; Potency, µM (highest dose often 24.9 µM), most hits filed as inhibitors; actives 1.1% (n = 31,000); further: nearly all actives have a fitted effect of over 60% in size
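Purified recombinant nsP2pro (150 nM final) in 10 mM Tris-HCl pH 8.0 with 0.01% Tween 20 was preincubated 15 min at room temperature with compound (7 concentrations, up to 25 uM). FRET peptide 2 substrate (2.5 uM final) was then added; fluorescence was read after 1 h.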
nsP2 cell sec = cell-based CHIKV nsP2 protease inhibition, secondary; cell-based CHIKV nsP2 protease reporter assay; shares compounds with nsP2pro inh; actives 10% (n = 450); AID 1964100; Potency, µM (series often up to 51.1 µM), hits mostly inhibitors; further: nearly all actives have a fitted effect of over 70% in size
NSP2 full ctr = inhibits full-length CHIKV NSP2 enzyme | Full-length CHIKV NSP2 protease enzymatic counterscreen | actives 39% (n = 410) | Potency, µM (top dose mostly 50.7 µM), hits mostly inhibitors | AID 1964101 | shares compounds with nsP2pro inh; further: nearly all actives have a fitted effect of over 65% in size
Furin counterscr = human furin inhibition, counterscreen for nsP2pro inhibitors. shares compounds with nsP2pro inh. Recombinant human furin enzymatic counterscreen, fluorogenic substrate. Potency, µM (highest dose often 50.6 µM), usual class: inhibitors. actives 6% (n = 410). AID 1964102
NS23 peptide cs = nsP2pro inhibition on native NS2/3 peptide substrate; Potency, µM (series often up to 51 µM), hits mostly inhibitors; Purified CHIKV nsP2 protease, endogenous NS2/3 peptide cleavage; shares compounds with nsP2pro inh; AID 1964103; actives 34% (n = 410); further: nearly all actives have a fitted effect of over 55% in size
Papain counter = inhibits papain in a CHIKV nsP2 protease selectivity counterscreen | shares compounds with nsP2pro inh | purified papain protease activity, enzymatic inhibition | Potency, µM (top dose mostly 51 µM), usual class: inhibitors | actives 5% (n = 410)
Target sequence (P00784 whole entry, looked up): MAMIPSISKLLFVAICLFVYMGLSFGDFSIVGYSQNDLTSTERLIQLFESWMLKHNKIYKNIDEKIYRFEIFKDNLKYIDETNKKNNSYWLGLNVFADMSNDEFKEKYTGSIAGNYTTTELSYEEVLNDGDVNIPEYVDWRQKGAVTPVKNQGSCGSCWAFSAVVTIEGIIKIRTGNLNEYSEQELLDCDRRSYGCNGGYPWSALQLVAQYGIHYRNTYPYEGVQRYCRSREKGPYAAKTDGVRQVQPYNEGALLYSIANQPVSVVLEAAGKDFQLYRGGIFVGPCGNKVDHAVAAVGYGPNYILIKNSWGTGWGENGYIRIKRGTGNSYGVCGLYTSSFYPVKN
nsP2pro conf qHTS = CHIKV nsP2 protease inhibition, confirmatory qHTS; shares compounds with nsP2pro inh; AID 1964105; CHIKV nsP2 protease enzymatic activity, qHTS; actives 43% (n = 410); Potency, µM (series often up to 25.5 µM), actives largely listed as inhibitors; further: nearly all actives have a fitted effect of over 75% in size
HCV NS3 counter = inhibits HCV NS3/4A protease in an nsP2pro selectivity counterscreen; shares compounds with nsP2pro inh; AID 1964106; HCV NS3/4A protease biochemical counterscreen; Potency, µM (doses to about 50.9 µM), actives largely listed as inhibitors; actives 20% (n = 410); further: nearly all actives have a fitted effect of over 55% in size
Hits are given with their value; 0 = inactive; ? = inconclusive; - = no result shown. The call rests on the fitted dose curve.

SMILES	nsP2pro inh	others
NC(=O)NCCCC(N)C(=O)O (stereo not given)	0
C=C1C(=O)O[C@@H]2C3=C(C)CCC[C@]3(C)CC[C@@]12O	3.13µM	nsP2 cell sec=?;NSP2 full ctr=?;Furin counterscr=0;NS23 peptide cs=18.3µM;Papain counter=0;nsP2pro conf qHTS=?;HCV NS3 counter=0
Fc1ccccc1C1=NC(c2ccc(C(F)(F)F)cc2)=Nc2ccccc2N1	0
Cc1cc(NC(=O)Nc2nnc(-c3ccncc3)s2)ccc1Br	0
CCN(c1ccccc1)S(=O)(=O)c1ccc(NC(=O)c2nc(S(C)(=O)=O)ncc2Cl)cc1	?	nsP2 cell sec=2.6µM;NSP2 full ctr=4.1µM;Furin counterscr=0;NS23 peptide cs=5.8µM;Papain counter=0;nsP2pro conf qHTS=4.5µM;HCV NS3 counter=0
CCOC(=O)c1cccc(-n2cnc(/C=C3\NC(=O)N(CC(=O)OC(C)(C)C)C3=O)c2)c1	0
O=C(NCCc1nc2ccccc2n1CCCc1ccccc1)C1CCCCC1	0
C/C=C(\C)C(=O)OC1C2(O)CC3=C4CC(=O)OC(c5ccoc5)C4(C)CCC3C(C)(C2=O)C(C(OC(C)=O)C(=O)OC)C1(C)C (stereo not given)	0
O=C1O[C@@H]2CN(c3ncccn3)C[C@@H]2N1CCc1ccc(F)cc1	0
COC(=O)c1ccc(COCC2=CC(C)(C)Oc3ccc(OC)cc32)cc1	0
COc1ccc(CCNC(=O)C(C)C2CCOCC2)cc1OC (stereo not given)	0
CCN(CC)CCNc1ccc2ncn3c4ccc(O)cc4c(=O)c1c23	0
Cn1nnnc1Sc1ncnc2scc(Br)c12	0
Cc1cccc(N(C)C(=O)CN(C)S(=O)(=O)c2ccc3[nH]c4c(c3c2)CCCC4)c1	?	nsP2 cell sec=0
Cc1ccc(Cl)cc1NC(=O)c1cnc(N2CCCCC2)c2ccccc12	0
O=C(CSc1oc(-c2ccccc2)nc1S(=O)(=O)c1ccccc1)c1ccccc1	0
CC(=O)OC[C@]12[C@H](OC(C)=O)[C@H](OC(=O)c3ccccc3)[C@@H]3[C@@H](OC(C)=O)[C@]1(OC3(C)C)[C@H](C)C[C@H](OC(=O)c1ccccc1)[C@@H]2OC(=O)c1ccccc1	0
O=C(NC1CCCc2c1cnn2CCO)c1ccccn1 (stereo not given)	0
Nc1ccccc1OC1=NS(=O)(=O)c2ccccc21	10µM	nsP2 cell sec=0;NSP2 full ctr=?;Furin counterscr=0;NS23 peptide cs=0;Papain counter=0;nsP2pro conf qHTS=0;HCV NS3 counter=0
Cc1cc(C)nc(NC(=S)N2CCN(c3cc(Cl)cc(Cl)c3)CC2)c1	0
CC(C)C(=O)OC[C@H]1O[C@H](O[C@H]2O[C@H](CO)[C@@H](O)[C@H](O)[C@H]2O)[C@H](O)[C@@H](O)[C@@H]1O	0
CC(=O)NCC(=O)O	0
CCCCOc1ccc(OCCCN2CCOCC2)cc1	0
CCCCOc1ccc(C(=O)N2CCN(CCc3ccncc3)CC2)cc1	?	nsP2 cell sec=0
C[C@H]1CN(C(=O)CCCc2ccccc2)C[C@@H]1c1nc(-c2ccccc2)no1	0
SMILES	nsP2pro inh	others
CN(C)Cc1ccc(S(=O)(=O)n2ccc(/C=C/C(=O)NO)c2)cc1	0
Cc1ccc(-n2nc(C)c([C@@H]3C=C[C@@H](NC(=O)NC(C)C)C3)c2C)cc1Cl	0
O=C1CCCC2=C1C(c1[nH]ncc1Cl)NC(=NCCc1ccc(O)cc1)N2 (stereo not given)	0
O=C(O)c1ccc(-n2cccc2/C=C2\SC(=O)N(Cc3ccc(Br)cc3)C2=O)cc1	0
Cc1cc(C)nc(NC(=S)N2CCN(c3ccc(F)c(Cl)c3)CC2)c1	0
CC1=C2C3OC(=O)C(C)C3(O)CCC2(C)CCC1=O (stereo not given)	0
Cc1cc(-c2ccc(/C=C3\SC(=Nc4ccc(Cl)c(C(=O)O)c4)NC3=O)o2)c([N+](=O)[O-])cc1C	0
Cc1ccccc1C(C(=O)NC1CCCCC1)N(C(=O)Cn1cnc2ccccc21)c1cccc(F)c1 (stereo not given)	0
Cc1cccc2nc(-c3ccco3)c(Nc3ccc4c(c3)OCO4)n12	0
CC(C)Sc1ncc(Cl)c(C(=O)Nc2ccc(S(=O)(=O)N(C)c3ccccc3)cc2)n1	0
O=C1c2ccccc2C(=O)N1c1cccnc1	0
FC(F)(F)c1ccccc1-c1nc(NCc2ccc(Br)cc2)c2ccccc2n1	0
O=C(c1ccc(F)cc1)n1nc(-c2ccc(Cl)cc2)nc1NCc1ccco1	0
COc1ccc(NC(=O)c2ccc3nc(CCc4ccccc4)oc3c2)cc1	0
C[n+]1cc(NC(=O)c2cccc(C(=O)Nc3cc4ccccc4[n+](C)c3)n2)cc2ccccc21	0
C[C@@]1(C(=O)O)CC[C@]2(C)CC[C@]3(C)C4=CC(=O)c5cc(O)c(O)cc5[C@]4(C)CC[C@@]3(C)[C@@H]2C1	0
CCOc1cc(/C=C(\C#N)C(=O)Nc2ccc(OC)cc2)ccc1OCc1cc(=O)n2nc(CC)sc2n1	0
O=C(CCc1nc2ccccc2s1)N[C@@H]1CCOC[C@H]1OCCO	0
COc1ccc(S(=O)(=O)Nc2cnccc2C(=O)Nc2nc(-c3ccccc3)cs2)cc1	0
C=CC(=O)Nc1cc(Nc2ncc(Cl)c(-c3c[nH]c4ccccc34)n2)c(OC)cc1N(C)CCN(C)C	0
OB1OCc2cc(F)ccc21	0

Source: PubChem BioAssay (National Center for Advancing Translational Sciences (NCATS))
